Screening results: PubChem BioAssay, National Center for Advancing Translational Sciences (NCATS)
Pf growth 96h – P. falciparum growth inhibition at 96 hours. AID 504834. P. falciparum luciferase reporter growth, 96 h. Potency, µM (series often up to 28.7 µM), actives largely listed as inhibitors. 320,000 compounds, 6.9% hits
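Readout is luminescence from an integrated firefly luciferase in P. falciparum. Red cells, 2% hematocrit and 0.05% parasitemia final, were cultured with compound through two parasite generations (96 hours) at 37 C, 5% CO2.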
HCMV inh – inhibitors of human cytomegalovirus; 410,000 compounds, 4.5% hits; activity change, negative = inhibition, % at 57.5 µM; HFF cells, HCMV-luciferase reporter, 72 h; hits give low values; in the data active means activity change below about -60%; inconclusive means no clear call, values can overlap the other calls; inactive means above about -39%
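Human foreskin fibroblasts infected with luciferase-reporter HCMV at MOI 1 PFU/cell, compounds at two doses. Luciferase measured 72 h post infection; normalized to buffer-only basal and Salinomycin (10uM) controls.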
SARS PLP yeast – blocks SARS-CoV papain-like protease in a yeast assay | S. cerevisiae expressing SARS-CoV PLpro, growth rescue | Potency, µM (series often up to 32.9 µM), usual class: activators | 330,000 compounds, 0.19% hits; calls by dose curve; further: nearly all actives have a fitted effect of over 55% in size
HCV inhibitor – inhibitors of hepatitis C virus infection. Huh7.5.1 HCVcc-Cre infection, luciferase reporter, 44 h. 340,000 compounds, 3.4% hits. Potency, µM (top dose mostly 41.8 µM), actives largely listed as inhibitors. AID 651820
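Infectious HCVcc-Cre (~0.5 moi) was added to cells just after compound, with cells seeded 4 h earlier at 1,000 per well. Luciferase activity after 44 h culture reported infection; substrate was incubated 15 min at room temperature before reading.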
Pf growth 48h – inhibits P. falciparum growth in the first generation, 48 h; AID 504832; 310,000 compounds, 5.9% hits; Potency, µM (top dose mostly 28.7 µM), most hits filed as inhibitors; P. falciparum luciferase growth in erythrocytes, 48 h
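Cell-based growth assay: transgenic P. falciparum expressing firefly luciferase, cultured in red cells within RPMI 1640 containing 0.5% w/v Albumax, 24 mM bicarbonate and gentamycin. A drop in luciferase activity indicates inhibition.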
Sm TGR inh – inhibitors of Schistosoma mansoni thioredoxin glutathione reductase. purified TGR, DTNB reduction, TNB absorbance 405 nm. Potency, µM (top dose mostly 114 µM), hits mostly inhibitors. 360,000 compounds, 3% hits. AID 485364; further: nearly all actives have a fitted effect of over 60% in size
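First, TGR (20 nM dispensed) and NADPH were mixed with compound. Second, a 15 min room-temperature incubation followed. Third, further NADPH and then DTNB were added to start the reaction. Finally, TNB absorbance was monitored kinetically.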
Of the large screens only hits and unclear results are named; the others gave an inactive call. Rows were chosen to be rich in hits. Some 15% of all compounds tested hit in one or more screens of this group. Unless noted, the call rests on the fitted dose curve; in most records, active means well fitted curve in the direction sought with a large enough effect; inconclusive means small, poorly fitted or top-dose-only effect, or another doubt; inactive means no such curve, though single readings can be large; an effect the other way counts as inactive or inconclusive.

COc1cccc(CNC(=O)CN2CCCN(Cc3ccccc3)S2(=O)=O)c1	none (no result: Pf growth 96h, SARS PLP yeast, HCV inhibitor, Pf growth 48h)
Fc1ccccc1CSc1ccc(-c2ccco2)nn1	Sm TGR inh 32µM
COc1cccc(C2Nc3c(F)cc(Br)cc3C3C=CCC32)c1OC (configuration not stated)	Pf growth 96h 11.7µM, Pf growth 48h 9.28µM
CCN(CC)CCCNC(=O)CCCn1ncn2c(cc3occc32)c1=O	none (no result: Pf growth 96h, SARS PLP yeast, HCV inhibitor, Pf growth 48h)
COc1cc(OC)cc(-c2noc([C@@H]3O[C@H](CO)[C@@H](O)[C@H]3O)n2)c1	none (no result: Pf growth 96h, SARS PLP yeast, HCV inhibitor, Pf growth 48h, Sm TGR inh)
CCOC(=O)C1(C)C=C(Nc2cccc(C(=O)O)c2)C(=O)N1c1ccccc1 (configuration not stated)	none (no result: Pf growth 96h, SARS PLP yeast, HCV inhibitor, Pf growth 48h)
CN(C)c1cc(N/N=C\c2ccccc2)nc(N(C)C)n1	HCV inhibitor inconclusive, Pf growth 48h inconclusive
CCOC(=O)c1ccc(N2C(=O)CC(Sc3ncccn3)C2=O)cc1 (configuration not stated)	Sm TGR inh 40µM
COc1ccc(Nc2nccc3[nH]c(-c4ccccc4OC)cc23)cc1	none (no result: Pf growth 96h, SARS PLP yeast, HCV inhibitor, Pf growth 48h, Sm TGR inh)
COc1ccccc1CN1CC(C(=O)NCc2nc3ccccc3n2C)CCC1=O (configuration not stated)	HCMV inh -64 (no result: HCV inhibitor)
O=C(c1ccc2c(=O)n(Cc3ccc4c(c3)OCO4)c(=S)[nH]c2c1)N1CCCCC1	Pf growth 96h inconclusive
CCOC(=O)CSc1n[nH]c(-c2ccco2)n1	none (no result: Pf growth 48h)
Cc1cc(S(=O)(=O)Nc2cc3c(cc2N2CCOCC2)n(C)c(=O)c(=O)n3C)ccc1F	none (no result: Pf growth 96h, SARS PLP yeast, HCV inhibitor, Pf growth 48h)
COc1ccc(NC(=S)N2CCN(S(=O)(=O)c3ccc(F)cc3)CC2)cc1OC	Pf growth 48h inconclusive
C=CCN1C(=O)c2ccc(C(=O)N3CCC(C(N)=O)CC3)cc2C1=O	HCMV inh -86
O=C(c1cccc(Cl)c1)N1c2ncnn2C2(CCCCC2)[C@@H]2CCCC[C@@H]21	none (no result: Pf growth 96h, SARS PLP yeast, HCV inhibitor, Pf growth 48h)
Cc1cccc(-n2ncc3c(NCCc4ccc(S(N)(=O)=O)cc4)ncnc32)c1	Pf growth 96h 10µM (no result: Pf growth 48h)
COc1ccc(C)cc1NC(=O)N(C(C)C)C1CCN(C(C)=O)CC1	none (no result: Pf growth 96h, SARS PLP yeast, HCV inhibitor, Pf growth 48h)
CC(=O)Nc1ccc(SC[C@H](Cc2ccccc2)N2CCN(CCc3ccccc3)CCC2=O)cc1	Pf growth 96h 2.94µM, Pf growth 48h 8.28µM
CCc1cc2c(=O)c(-c3cnn(-c4ccccc4)c3)c(C(F)(F)F)oc2c(CN(C)C)c1O	Pf growth 48h 6.57µM (no result: Pf growth 96h)
COc1ccc(NC(=O)CN(Cc2ccccc2)S(=O)(=O)c2ccc(C)cc2)cc1Cl	none (no result: Pf growth 96h, SARS PLP yeast, HCV inhibitor, Pf growth 48h)
Cc1ccc(-n2c(=O)[nH]c3c(C(N)=O)nc(-c4ccc(C)o4)nc32)cc1	HCV inhibitor inconclusive, Sm TGR inh 31.6µM
COC(=O)C1=C(C)NC2=C(C(=O)CCC2)C1c1cn(Cc2ccc(Br)cc2)nc1-c1ccccc1 (configuration not stated)	Pf growth 96h 13µM, HCMV inh inconclusive, HCV inhibitor inconclusive, Pf growth 48h 8.3µM
Cc1ccc(N2CCN(c3nc4ccc(C(=O)c5ccccc5)cc4n4cnnc34)CC2)c(C)c1	none (no result: Pf growth 96h, SARS PLP yeast, HCV inhibitor, Pf growth 48h)
COc1ccc2c(c1)C(C)CC(C)(C)N2C(=O)CSc1nc2ccccc2s1 (configuration not stated)	Pf growth 96h 10.4µM, HCV inhibitor inconclusive, Pf growth 48h inconclusive
C/C(CCN1CCc2nc(-c3ccccc3)c(-c3ccccc3)cc2C1)=N\O[C@@H](C)c1cn([C@H](CO)Cc2ccccc2)nn1	Pf growth 96h 13µM, Pf growth 48h inconclusive (no result: HCMV inh)
C=C(C)CSc1[nH]c(=O)cc(C)c1C#N	none
O=C(CNc1cccc([N+](=O)[O-])c1)N/N=C/c1ccc([N+](=O)[O-])o1	HCMV inh -65.5, HCV inhibitor inconclusive, Pf growth 48h inconclusive (no result: Sm TGR inh)
COc1ccc(OC)c(C(C)NC(=O)c2ccc(Br)cc2)c1 (configuration not stated)	none
NC(=O)N/N=C/c1sc(N2CCCCC2)nc1-c1cccs1	HCV inhibitor inconclusive (no result: Pf growth 96h, SARS PLP yeast, Pf growth 48h, Sm TGR inh)
COCCNC(=O)C1(C)CCCN(Cc2noc(-c3ccccc3OC)n2)C1 (configuration not stated)	none (no result: Pf growth 96h, SARS PLP yeast, HCV inhibitor, Pf growth 48h, Sm TGR inh)
COc1cccc(/C=C/C(=O)Nc2ccc3nc(N4CCN(C)CC4)cc(C)c3c2)c1OC	HCMV inh -105.8 (no result: Pf growth 96h, SARS PLP yeast, HCV inhibitor, Pf growth 48h)
CCOc1ccc(N(CC(=O)N2CCN(c3ccc(F)cc3)CC2)S(=O)(=O)c2c(C)noc2C)cc1	Pf growth 96h inconclusive, HCV inhibitor inconclusive, Pf growth 48h 10µM
NC(=O)CSc1nc2ccccc2c(=O)n1Cc1ccccc1	none
Cc1nc2ccccn2c1/C(O)=C1\C(=O)C(=O)N(CCN2CCOCC2)C1c1cccnc1 (configuration not stated)	HCV inhibitor 1µM
COc1cc(C)ccc1OCCCOc1c(Cl)cccc1Cl	Pf growth 96h 0.131µM
Cc1ccc(S(=O)(=O)NCCCCCC(=O)Nc2c(C)n(C)n(-c3ccccc3)c2=O)cc1	none
CCCOc1ccc(/C(O)=C2/C(=O)C(=O)N(CCOC)C2c2cccnc2)cc1 (configuration not stated)	Pf growth 96h inconclusive, Pf growth 48h 1.04µM (no result: HCV inhibitor)
